# Values without a mark were called inactive. Records with an inconclusive call do not appear. Where a call stands in place of a potency, no number is given. The source made the active and inactive calls. The call rests on the fitted dose curve; in most records, active means well fitted curve in the direction sought with a large enough effect; inconclusive means small, poorly fitted or top-dose-only effect, or another doubt; inactive means no such curve, though single readings can be large; an effect the other way counts as inactive or inconclusive.
# Key:
# [1] = test system: Nanoluciferase (engineered Oplophorus gracilirostris luciferase); assay: Primary Nanoluciferase (NLuc) qHTS assay for identification of artifact compounds. (AID 1845222);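 further: NLuc secreted into diluted conditioned medium of S16 cells; series mostly up to about 54 µM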
# Method in brief: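 Concentration-response data were obtained by luminescence after 5 min with Nano-Glo substrate at 1:100. The enzyme was diluted S16 NLuc-expressing cell medium, preincubated with compound for 15 min at RT. Curves were fitted with a 4-parameter Hill model.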
# [2] = Primary redox qHTS assay for identification of artifact compounds. (AID 1845223)
# Method in brief: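 Redox-cycling detection via DTT (250 uM final) oxidation coupled to Amplex Red (25 uM)/HRP (250 mU/mL) in HBSS. 15 min preincubation plus 30 min after DTT, room temperature. Ex/Em 525/598 nm; 4-parameter Hill fit against DMSO and 10 uM DA3003.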
SMILES,Potency [1],Potency [2],"activity, negative = inhibition [1]",redox activity (% of DA3003) [2]
COc1ccc(/C=C/C(N)=O)cc1OC,inactive,inactive,,
CC(=O)OC1CC2C(C)(C)C(=O)C=CC2(C)C2CC(=O)C3=C(CCC3C3=CC(O)OC3=O)C12C (stereo not drawn),inactive,inactive,,
Cc1c(Cc2ccc3ccccc3n2)c2cc(F)ccc2n1CC(=O)O,inactive,inactive,,
CC1(C)C2CCC1(C)C(OC(=O)C(O)(CC(=O)O)CC(=O)O)C2 (stereo not drawn),inactive,inactive,,
CC1CC(=O)[C@]2(O)C(C(=O)OCCc3ccc(O)cc3)=CO[C@@H](O[C@@H]3O[C@H](CO)[C@@H](O)[C@H](O)[C@H]3O)[C@H]12 (stereo partly drawn),inactive,inactive,,
COc1cc2c(cc1OC)N1C(=O)C[C@@]34C=CC[N@+]5([O-])CC[C@H]2[C@H](CC3)[C@@]145,inactive,inactive,,
C=C1C[C@@]2(O)O[C@@]3(C[C@H]2C(C)C)[C@@H](C)CC[C@@H]13,inactive,inactive,,
COc1ccc(/C=C/C(=O)O[C@@H]2[C@@H](O[C@@H]3O[C@H](CO)[C@@H](O)[C@H](O)[C@H]3O)[C@@H](O)[C@H](O[C@H]3C4C=CO[C@@H](O[C@@H]5O[C@H](CO)[C@@H](O)[C@H](O)[C@H]5O)C4[C@@]4(CO)O[C@@H]34)O[C@H]2C)cc1 (stereo partly drawn),,,1.1% [at 11.6 µM],9.47% [at 11.5 µM]
COC(=O)C1=CO[C@@H](O[C@@H]2O[C@H](CO)[C@@H](O)[C@H](O)[C@H]2O)[C@H]2[C@@H]1[C@H](O)C[C@]2(C)O,inactive,inactive,,
CN(C)c1ccc(C2O[C@@H](c3ccccc3)C[C@H](c3ccccc3)O2)cc1 (stereo partly drawn),inactive,inactive,,
COc1c(O[C@@H]2O[C@H](CO)[C@@H](O)[C@H](O)[C@H]2O)c(CCC(=O)O)cc2ccoc12,inactive,inactive,,
COc1ccc(-c2ccn(CC[C@](C)(C(=O)NO)S(C)(=O)=O)c(=O)c2)c(F)c1,inactive,inactive,,
N[C@@H](CC(=O)Nc1ccc(Oc2cc(F)c(F)cc2Br)cc1)C(=O)O,inactive,inactive,,
O=C(Cc1ccccc1)OC[C@H]1O[C@H](O[C@H]2O[C@H](CO)[C@@H](O)[C@H](O)[C@H]2O)[C@H](O)[C@@H](O)[C@@H]1O,inactive,inactive,,
CC(C)C(NC(=O)c1ccc(O)cc1)C(=O)N1CCCC1C(=O)Nc1c(O)cccc1C(=O)O (stereo not drawn),inactive,inactive,,
COc1cc(/C=C/C(=O)O[C@@H]2C[C@](O)(C(=O)O)C[C@@H](O)[C@H]2O)ccc1O,inactive,inactive,,
CC(C)(O)C1OC1C1=CC(=O)C2(C)OC2C1O (stereo not drawn),inactive,inactive,,

SMILES,Potency [1],Potency [2],"activity, negative = inhibition [1]",redox activity (% of DA3003) [2]
COc1cc(C(CO)C(OC2OC(CO)C(O)C(O)C2O)c2ccc(O)c(OC)c2)ccc1O (stereo not drawn),inactive,inactive,,
O=C(/C=C/c1ccc(O)cc1)OC[C@H]1O[C@H](O[C@@]2(CO)O[C@@H](CO)[C@H](O)[C@H]2O)[C@H](O)[C@@H](O)[C@@H]1O,inactive,inactive,,
COc1ccc(C2C(C(=O)O)C(C(=O)O)C2c2ccc(OC)cc2O[C@@H]2O[C@H](CO)[C@@H](O)[C@H](O)[C@H]2O)c(O[C@@H]2O[C@H](CO)[C@@H](O)[C@H](O)[C@H]2O)c1 (stereo partly drawn),inactive,inactive,,
O=C(O)c1cccc(C(=O)CCC2OC(n3cnc4c(=O)[nH]cnc43)C(O)C2O)c1 (stereo not drawn),inactive,inactive,,
NC1(c2ccc(NC(=O)c3ccnc(-c4cc(C(=O)O)ccn4)c3)cc2)CC1,inactive,inactive,,
COc1cc(C(=O)OC[C@@]2(O)CO[C@@H](O[C@H]3[C@H](Oc4ccc(O)cc4)O[C@H](CO)[C@@H](O)[C@@H]3O)[C@@H]2O)cc(OC)c1O,inactive,inactive,,
COc1cc(O)cc(O[C@@H]2O[C@H](CO)[C@@H](O[C@@H]3OC[C@](O)(CO)[C@H]3O)[C@H](O)[C@H]2O)c1OC,inactive,inactive,,
Cc1ccc(Nc2nnc(-c3ccc([N+](=O)[O-])cc3)o2)cc1Cl,inactive,inactive,,
C=C[C@H]1[C@H](O[C@@H]2O[C@H](CO)[C@@H](O)[C@H](O)[C@H]2O)OC=C(C(=O)OC)[C@H]1CC=O,inactive,inactive,,
CC1=C(CO)C2(C)CCCC(C)(C)C2C(O)C1O (stereo not drawn),inactive,inactive,,
C=C(C)[C@H]1CC[C@]2(C(=O)O)CC[C@]3(C)C(CCC4[C@@]5(C)CCC(=O)C(C)(C)C5CC[C@]43C)C12 (stereo partly drawn),inactive,inactive,,
CC(C)C1NC(=O)C2CCCN2C1=O (stereo not drawn),inactive,inactive,,
COC(=O)[C@@H](NC(=O)[C@H](CC(C)C)NC(=O)N(Cc1ccccc1)C[C@@H](O)[C@H](Cc1ccccc1)NC(=O)OC(C)(C)C)C(C)C,,,-4.83% [at 11.6 µM],19.1% [at 11.5 µM]
C=C1CCC2(OC1)OC1CC3C4CC=C5CC(O)CC(O[C@@H]6OC[C@H](OC(=O)C(O)C(C)CC)[C@H](O)[C@H]6O[C@@H]6O[C@@H](C)[C@H](O)[C@@H](O)[C@H]6O)C5(C)C4CCC3(C)C1C2C (stereo partly drawn),,,4.49% [at 11.6 µM],-3.18% [at 11.5 µM]
C[C@@H]1[C@H](O)[C@@H]2OC(=O)C3=C2[C@H](CCC3)[C@@]12C[C@@H](c1ccoc1)OC2=O,inactive,inactive,,
C=C1CC23CC1CCC2C12OC(=O)C(C)(C(O)CC1O)C2C3C(=O)O (stereo not drawn),inactive,inactive,,
Oc1ccc(CC2NCCc3cc(O)c(O)cc32)cc1 (stereo not drawn),inactive,inactive,,
